Results filed as inconclusive are left out. Active and inactive are the calls of the source. Calls follow the shape of the dose curve; as a rule, active = well fitted inhibition curve with a large enough effect; inconclusive = small, poorly fitted or top-dose-only effect; inactive = flat fitted curve, though single readings scatter.
How the values were obtained:
Experiment in all cases: qHTS profiling for inhibitors of Plasmodium falciparum proliferation (AID 504749); also: nearly all actives have a fitted effect of over 60% in size
Conditions in all cases: P. falciparum in erythrocytes, SYBR Green DNA, 72 h; series mostly up to 12.8 µM
AA1029 = tested on: AA1029
Method in brief: (§1)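 SYBR Green fluorescence of parasite DNA, read after lysis and overnight dark incubation, measured growth over 72 h in erythrocyte culture at 0.3% parasitemia and 2.5% hematocrit. Data normalised to DMSO and 0.29 uM artemisinin, with plate-drift correction.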

ATS95 = tested on: ATS95
Method in brief: as §1

C2A = tested on: C2A
Method in brief: as §1

CP211 = tested on: CP211
Method in brief: as §1

CP217 = tested on: CP217
Method in brief: as §1

CP250 = tested on: CP250
Method in brief: as §1

CP252 = tested on: CP252
Method in brief: as §1

CP256 = tested on: CP256
Method in brief: as §1

CP260 = tested on: CP260
Method in brief: as §1

CP269 = tested on: CP269
Method in brief: as §1

CP315 = tested on: CP315
Method in brief: as §1

CP325 = tested on: CP325
Method in brief: as §1

CP329 = tested on: CP329
Method in brief: as §1

FAB9 = tested on: FAB9
Method in brief: as §1

JCK = tested on: JCK
Method in brief: as §1

N140 = tested on: N140
Method in brief: as §1

PAD = tested on: PAD
Method in brief: as §1

PC15 = tested on: PC15
Method in brief: as §1

SC27B = tested on: SC27B
Method in brief: as §1

TAB165 = tested on: TAB165
Method in brief: as §1

Measured: Potency

C[N+](C)(C)CC(O)CC(=O)O (stereo not given)
inactive: AA1029 | ATS95 | C2A | CP211 | CP217 | CP250 | CP252 | CP256 | CP260 | CP269 | CP315 | CP325 | CP329 | FAB9 | JCK | N140 | PAD | PC15 | SC27B | TAB165

CC(C)N1CCN(c2ccc(OC[C@@H]3CO[C@@](Cn4cncn4)(c4ccc(Cl)cc4Cl)O3)cc2)CC1
inactive: AA1029 | ATS95 | C2A | CP211 | CP217 | CP250 | CP252 | CP256 | CP260 | CP269 | CP315 | CP325 | CP329 | FAB9 | JCK | N140 | PAD | PC15 | SC27B | TAB165

O=C(Cc1cccs1)NC1C(=O)N2C(C(=O)[O-])=C(C[n+]3ccccc3)CSC12 (stereo not given)
inactive: AA1029 | ATS95 | C2A | CP211 | CP217 | CP250 | CP252 | CP256 | CP260 | CP269 | CP315 | CP325 | CP329 | FAB9 | JCK | N140 | PAD | PC15 | SC27B | TAB165

Reference: PubChem BioAssay (NCATS)
